A selection: hits, their analogues and other compounds. The true share with any hit is near 8%.
MCF10A rereplic = A quantitative high throughput screen for small molecules that induce DNA re-replication in MCF 10a normal breast cells. MCF 10A DNA re-replication, Hoechst nuclear intensity, 48 h. Potency, µM (series often up to 46.1 µM), without a hit: at the top dose activity, positive = re-replication, hits mostly activators. actives 2.9% (n = 350,000); further: % of control where 0% means no effect; nearly all actives have a fitted effect of over 50% in size
SW480 rerep = A quantitative high throughput screen for small molecules that induce DNA re-replication in SW480 colon adenocarcinoma cells; SW480 DNA re-replication, Hoechst DNA content imaging, 48 h; Potency, µM (doses to about 46.1 µM), for the others: at the top dose re-replication activation, hits mostly activators; actives 1.8% (n = 340,000); AID 624297, 2012; further: % of control where 0% means no effect; nearly all actives have a fitted effect of over 55% in size
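Cells (250 per well) received 23 nL compound or DMSO by pin tool and were kept 48 hr at 37 C, 5% CO2. Nuclei were then stained with Hoechst for 40 min and scanned for DNA content.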
KB-V1 cytotox = qHTS assay for MDR1-selective chemotherapeutics: Primary screen using the drug-selected MDR subline cells KB-V1. KB-V1 MDR cells viability, CellTiter-Glo, 72 h. Potency, µM (series often up to 46.1 µM), most hits filed as cytotoxic. actives 3.4% (n = 400,000). AID 1347076, 2019; further: on the % scale 0 is the no-effect control and ±100 the full control effect; nearly all actives have a fitted effect of over 60% in size
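Compound-treated KB-V1 multidrug-resistant cells, 72 h, 37 degrees C; viability by CellTiter-Glo. Fitted qHTS curves give the values.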
HT1080-NT tox = qHTS for induction of synthetic lethality in tumor cells producing 2HG: qHTS for the HT-1080-NT fibrosarcoma cell line; HT-1080-NT fibrosarcoma viability, CellTiter-Glo ATP luminescence, 48 h; AID 686970, 2013; actives 1.6% (n = 360,000); Potency, µM (doses to about 46.1 µM), without a hit: top-dose activity, negative = less viability, usual class: cytotoxic;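 further: NT is the 2HG producing partner of a matched IDH1 knockdown line; 0% = DMSO-treated cells and -100% = media-only wells without cells; nearly all actives have a fitted effect of over 55% in size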
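Compounds were tested in concentration-response format on HT-1080-NT cells for 48 hours at 37 degrees C. Cell viability came from CellTiter-Glo luminescence; curves were classified by r2, response magnitude and activity.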
KB-3-1 cytotox = qHTS assay for MDR1-selective chemotherapeutics: Primary screen using the parental adenocarcinoma cell KB-3-1; KB-3-1 viability, CellTiter-Glo ATP luminescence, 72 h; Potency, µM (titrated, usually from 46.1 µM), usual class: cytotoxic; actives 1.4% (n = 400,000); further: on the % scale 0 is the no-effect control and ±100 the full control effect; nearly all actives have a fitted effect of over 60% in size
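Cells are dispensed, compounds pinned in, plates held at 37 °C for 72 h, then CellTiter-Glo is added and luminescence read after 10 minutes. Cell line: parental KB-3-1 in phenol-red-free DMEM, 10% FBS.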
HT1080 IDH1KD tx = qHTS for induction of synthetic lethality in tumor cells producing 2HG: qHTS for the HT-1080-IDH1KD cell line; HT-1080 IDH1 knockdown viability, ATP luminescence, 48 h; Potency, µM (titrated, usually from 46.1 µM), for the others: at the top dose activity, negative = toxicity, hits mostly cytotoxic; actives 2% (n = 360,000);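 further: 0% = DMSO wells and -100% = cell-free medium wells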
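Assay cells: HT-1080 with IDH1 knockdown, 750 per well, RPMI/5% FBS. Exposure: 48 h at 37 °C following 2 h pre-incubation. Read: CellTiter-Glo luminescence; fitted concentration-response, curve class assigned.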
Active calls of the source: *; i = inactive; ? = inconclusive; . = no result shown; [ ] = another dose, or the depositor's remark. The call rests on the fitted dose curve; in most records, active means well fitted curve in the direction sought with a large enough effect; inconclusive means small, poorly fitted or top-dose-only effect, or another doubt; inactive means no such curve, though single readings can be large; an effect the other way counts as inactive or inconclusive. Potency means the concentration at half of the fitted maximal effect.

SMILES	MCF10A rereplic	SW480 rerep	KB-V1 cytotox	HT1080-NT tox	KB-3-1 cytotox	HT1080 IDH1KD tx
CC/C(=C\c1ccccc1)c1cccc2oc3ccccc3c12	.	.	i	.	i	.
COc1c(C)cccc1C(=O)NCCCNC(=O)c1ccc(C)nc1	-4%	-8%	i	10%	i	15%
CC(C)(C)NC(=O)COC(=O)c1c2c(nc3ccccc13)CCC2	5%	-8%	?	-15%	i	-17%
CC(C)C(NS(=O)(=O)c1cccc2nsnc12)C(=O)N1CCc2ccccc2C1 (stereo not drawn)	-2%	8%	18µM*	1%	i	0%
CS(=O)(=O)c1ccc(C(=O)NCCN2C(=O)S/C(=C\c3cccnc3)C2=O)cc1[N+](=O)[O-]	13µM*	2.1µM*	i	?	?	?
C=C1C(=O)OC2C1C(OC(=O)C(C)=CC)CC(=C)C1C(O)C3OC3(C)C21O (stereo not drawn)	13µM*	21µM*	i	-1%	i	15µM*
Cc1ccc(N(CC(=O)Nc2ccc3c(c2)OCCO3)S(C)(=O)=O)cc1	-1%	-2%	i	13%	i	0%
CCC(Sc1nc(C)cc(C)n1)C(=O)NC1=NN=C(c2ccc(C)cc2)CS1 (stereo not drawn)	?	?	i	?	i	?
COc1ccc(CS(=O)(=O)/C(Cl)=C(/Cl)C(=O)Nc2ccc(OC)nc2)cc1	0.41µM*	0.82µM*	3.7µM*	23µM*	?	8.2µM*
CC(C)CN1C(=O)c2ccc(NC(=O)c3ccco3)cc2C1=O	-5%	0%	i	-1%	i	-5%
Cc1sc(NC(=O)/C=C/c2ccc3c(c2)OCO3)nc1-c1ccccc1	?	6%	2.9µM*	-10%	1.3µM*	?
Cc1cccc(NC(=O)NNC(=O)COc2ccc([N+](=O)[O-])cc2)c1C	2%	1%	.	-7%	.	-8%
Cc1cc(NCc2ccc3c(c2)OCO3)n2nc(C)nc2n1	7%	-2%	i	3%	i	2%
COCCn1nnnc1C(c1cc2cc(C)cc(C)c2[nH]c1=O)N1CCN(c2ccccc2F)CC1 (stereo not drawn)	2%	1%	23µM*	4%	i	-3%
CCOc1cc(C(=O)N/N=C/C(Br)=C/c2ccccc2)cc(OCC)c1OCC	1.3µM*	?	?	3.7µM*	?	2.1µM*
COc1cc(C(=O)CCN2CCC(c3ccccc3)C2)cc(OC)c1OC (stereo not drawn)	3.7µM*	?	i	14%	i	6%
COc1ccc(/C(N)=N/OC(=O)c2c(-c3ccccc3Cl)noc2C)cc1OC	?	?	?	?	?	16µM*
CCOC(=O)c1cccc(NC(=O)COc2ccc([N+](=O)[O-])cc2)c1	8%	-2%	23µM*	5%	i	5%
CN(C)S(=O)(=O)N1CCN(CC(=O)Nc2cc(Cl)ccc2Cl)CC1	18%	6%	18µM*	11%	i	4%
COc1ccc(-c2nnc(SCC(=O)N3CCC(Cc4ccccc4)CC3)o2)cc1OC	2%	0%	5.2µM*	5%	i	13%
O=C(c1cc2ccccc2oc1=O)N(Cc1ccco1)CC1CCCO1 (stereo not drawn)	15%	-8%	12µM*	6%	i	6%
O=C(Cn1ncc(Cl)c(Cl)c1=O)NCC1CCCCC1	5.8µM*	?	i	?	15µM*	?

Assay outcomes deposited in PubChem BioAssay by National Center for Advancing Translational Sciences (NCATS).
